The record followed here is the OligoGym collection.
Further: reference of the scale not given here.

One experiment deals with ACAD10. Put plainly: pooled miR-30 sensor sort-seq; sequence = guide strand. The conditions noted are these: shRNA.
Sequence AAGCACAGCTTGTAGATCCTAG registered a sensor-assay potency score (higher = more potent) of 0.0767.
On the same count and under the same terms, in the case of TTCGGTGCCATACCTCACCAGC it was -0.906; in that of TACAGCTCTCTGACAGGTGGAG, -0.377.
TTTCTCCTTGAGGTCTTCGATC gave a sensor-assay potency score (higher = more potent) of -1.58.
Still for that read-out and setting: to TTGAGGTCTTCGATCAGTGGGG belongs -0.0648.

In a further experiment the target is ACAP2. Described as above. Particulars: shRNA.
Turning to TAAATCTAGACTGAACTTCTGT, the sensor-assay potency score (higher = more potent) came to 0.683.
Same read-out and setting: to TACTTCTGACTGAACTTTGGGC belongs 0.208.
Still for that read-out and setting: in the case of TTATTCTGTATTGAAAACCAGC it was -0.889; in that of TATATTCTAACTTAGAATCATC, -0.946.
As for TAATCTGAAGCACATAATCGAG, the sensor-assay potency score (higher = more potent) was -1.42.
Sequence TTTAACAAAGTTCTGAAGCTGT returned a sensor-assay potency score (higher = more potent) of 0.177.
On the same count and under the same terms, in the case of TAACTTAGAATCATCACTGGAG it was 0.563.
Take TTTGGTTGACATTAGCACCATT: the sensor-assay potency score (higher = more potent) is -0.325.
The sequence TATCCTTCCATAACTATGCCAT displayed a sensor-assay potency score (higher = more potent) of -0.0646.
Regarding TTTAGCTGTATACATTAGGGGG, the sensor-assay potency score (higher = more potent) is -0.7.
In the case of TTTAGGATTTCTGATCTCCTTT, the sensor-assay potency score (higher = more potent) is -0.154.
On the same count and under the same terms, in the case of TGATTGAAGAACATTAATCTGA it was 0.0917.

The next experiment has as its target ACBD3. Described as above. The conditions noted are these: shRNA.
For the sequence TTTTTCTTTGAAGAAGCGCAGT, the sensor-assay potency score (higher = more potent) was -0.812.
The same measure, in the same setting: in the case of TAGTAGACTGATTTTGACCGCC it was 0.374; in that of TTCTTTTGGTCCATTCTCCAGG, -0.756; in that of TTGCTGTGCAAGCTGGACTTGA, -0.769.
The same measure, in the same setting: to TAAAGCTGCCATTATCTGCTGC belongs -0.101.
Same read-out and setting: in the case of TTTCTCTTCACAACCGATGTTT it was -0.314; in that of TTGAAGTCTTTGATCTGAGGTC, -0.0448; in that of TATTACTTGGTACAGTTGCATT, -1.49.
The sequence TAACTGACATCATATTACTTGG registered a sensor-assay potency score (higher = more potent) of -0.575.
Still for that read-out and setting: in the case of TCTTCTTCTATCCGTCTCCTTT it was -0.731; in that of TTAACTGACATCATATTACTTG, 0.151; in that of TTAAATGTCATCTTCTGCCCAA, 0.233.

A further experiment has as its target ACCN2. The description is as above. Particulars: shRNA.
In turn, TCAGATTTGTTGAACTTCTTGG showed a sensor-assay potency score (higher = more potent) of 1.11.
Still for that read-out and setting: to TTCAATGGTCTCATAGTTGAGG belongs -0.393; to ATAGCGTGTGAAGACCACCTTG, -0.485.
In turn, TTTGTTGAACTTCTTGGCCAGG registered a sensor-assay potency score (higher = more potent) of -0.861.
On the same count and under the same terms, to TGAACGTGTAGCACTTTCCATA belongs -0.947.
On the same count and under the same terms, in the case of TTTTCCTCGTCGGCACAGCTTG it was -1.19.
Still for that read-out and setting: in the case of TTGGCTAAAGCGGAACTCGTTG it was -0.0624.
TTGAACGTGTAGCACTTTCCAT gave a sensor-assay potency score (higher = more potent) of -0.501.
Still for that read-out and setting: to TTTGACGTCGTCCAGGCTGAGG belongs -1.49.
Consider TATAGCAATATAGAGTCTGTAT, for which the sensor-assay potency score (higher = more potent) was -0.0507.
TGGATCTGCACTTTGATGCCTG displayed a sensor-assay potency score (higher = more potent) of -0.178.
